Source: the antibiotic and cytotoxicity screens of Wong et al. (2023)
Hit rate of the full screen: of about 39,000 compounds, about 3,300 (8.5%) were called active. The sample as a whole holds a higher share of actives than the screen did.

What follows are molecules tested on HepG2 (assay: cytotoxicity call (relative viability < 0.9)). Conditions: 10 µM.
With Cc1ccc(S(=O)(=O)NCC[C@@H]2CC[C@H](NS(=O)(=O)c3ccccc3Cl)[C@@H](CO)O2)cc1 the cytotoxicity call was “inactive”.
For O=C(NCCC1=CCCCC1)c1sc2ccccc2c1Cl, the cytotoxicity call was “inactive”.
In the case of c1ccc(-c2cccs2)nc1, the cytotoxicity call is reported as “inactive”.
With COc1ccc(S(=O)(=O)N(C)C[C@H]2OCCCC[C@H](C)Oc3ccc(NC(=O)Nc4c(C)noc4C)cc3C(=O)N([C@@H](C)CO)C[C@H]2C)cc1 the cytotoxicity call was “active”.
For COc1ccc(C#Cc2cnc3c(c2)C(=O)N([C@H](C)CO)C[C@H](C)[C@H](CN(C)C(=O)NC(C)C)O3)cc1OC, the cytotoxicity call was “inactive”.
With Cn1ccnc1C(=O)NCc1cnc2n1CCNCC2 the cytotoxicity call was “inactive”.
COc1cccc(C(=O)Nc2ccc3c(c2)C(=O)N(C)[C@@H]2CC[C@@H](CC(=O)NCC(F)(F)F)O[C@H]2CO3)c1 was tested, and the cytotoxicity call was “inactive”.
COc1ccc(S(=O)(=O)Nc2ccc3c(c2)CC(=O)N([C@H](C)CO)C[C@H](C)[C@@H](CN(C)Cc2ccc(-c4ccccc4)cc2)O3)cc1 was tested, and the cytotoxicity call was “inactive”.
For C[C@H](CO)N1C[C@H](C)[C@H](CN(C)Cc2ccc(Oc3ccccc3)cc2)Oc2c(NC(=O)C3CCCCC3)cccc2C1=O, the cytotoxicity call was “inactive”.
In the case of C/C=C/c1ccc([C@@H]2[C@H](CO)N(S(=O)(=O)CC)C23CN(C(=O)CN(C)C)C3)cc1, the cytotoxicity call is reported as “inactive”.
C[C@H](CO)N1C[C@H](C)[C@@H](CN(C)C(=O)Nc2ccc(C(F)(F)F)cc2)OCCCC[C@H](C)Oc2ccc(NS(=O)(=O)c3ccccc3)cc2C1=O was tested, and the cytotoxicity call was “inactive”.
With O=C(O[C@H]1[C@H](O)[C@@H](CO)O[C@H](c2c(O)cc(O)c(C(=O)c3ccc(O)cc3)c2O)[C@H]1OC(=O)c1cc(O)c(O)c(O)c1)c1cc(O)c(O)c(O)c1 the cytotoxicity call was “active”.
COc1ccc(O)cc1 was tested, and the cytotoxicity call was “inactive”.
In the case of C[C@H](CO)N1C[C@H](C)[C@@H](CN(C)Cc2ccc(Cl)c(Cl)c2)Oc2ccc(NC(=O)Cc3ccccc3)cc2CC1=O, the cytotoxicity call is reported as “inactive”.
With C[C@H](CO)N1C[C@H](C)[C@@H](CN(C)Cc2ccc(C(F)(F)F)cc2)OCCCC[C@H](C)Oc2ccc(NC(=O)CCCN(C)C)cc2C1=O the cytotoxicity call was “inactive”.
In the case of C[C@@H]1CN([C@H](C)CO)C(=O)c2cc(NS(=O)(=O)c3ccc(F)cc3)ccc2O[C@@H]1CN(C)S(C)(=O)=O, the cytotoxicity call is reported as “inactive”.
With C[C@@H]1CCCCO[C@H](CN(C)Cc2ccc(C(F)(F)F)cc2)[C@@H](C)CN([C@H](C)CO)C(=O)c2cc(NC(=O)NC3CCCCC3)ccc2O1 the cytotoxicity call was “active”.
CCCN(C)C[C@@H]1OCCCC[C@@H](C)Oc2ccc(NC(=O)CCC(F)(F)F)cc2C(=O)N([C@H](C)CO)C[C@@H]1C was tested, and the cytotoxicity call was “inactive”.
For C[C@@H]1CN([C@H](C)CO)C(=O)c2cc(NS(=O)(=O)c3ccc(Cl)cc3)ccc2O[C@@H]1CN(C)Cc1ccc(C(=O)Nc2ccccc2N)cc1, the cytotoxicity call was “inactive”.
C[C@@H]1CCCCO[C@H](CN(C)S(=O)(=O)c2cn(C)cn2)[C@@H](C)CN([C@@H](C)CO)C(=O)c2cc(NS(=O)(=O)c3cn(C)cn3)ccc2O1 was tested, and the cytotoxicity call was “inactive”.
With C[C@@H]1CN([C@H](C)CO)C(=O)c2cc(NS(=O)(=O)c3ccc(F)cc3)ccc2O[C@H]1CN(C)S(=O)(=O)c1ccc(F)cc1 the cytotoxicity call was “inactive”.
For C[C@@H]1CCCCO[C@H](CN(C)C(=O)NC2CCCCC2)[C@@H](C)CN([C@H](C)CO)C(=O)c2cc(NC(=O)Cc3ccccc3)ccc2O1, the cytotoxicity call was “inactive”.
In the case of CC(=O)N[C@@H](Cc1ccccc1)C(=O)O, the cytotoxicity call is reported as “inactive”.
C[C@H]1CCCCO[C@H](CN(C)S(=O)(=O)c2ccc(F)cc2)[C@@H](C)CN([C@@H](C)CO)C(=O)c2cc(NS(=O)(=O)c3ccc(Cl)cc3)ccc2O1 was tested, and the cytotoxicity call was “active”.
For C[C@@H]1CN([C@@H](C)CO)C(=O)c2cccc(NC(=O)Nc3ccccc3)c2O[C@@H]1CN(C)Cc1ccc(Cl)c(Cl)c1, the cytotoxicity call was “inactive”.
C[C@@H]1CN([C@@H](C)CO)C(=O)c2cc(NS(=O)(=O)c3ccc(F)cc3)ccc2O[C@@H](C)CCCCO[C@H]1CN(C)C(=O)Nc1ccccc1 was tested, and the cytotoxicity call was “inactive”.
With C[C@@H]1CN([C@H](C)CO)C(=O)c2cc(NC(=O)Nc3ccc(C(F)(F)F)cc3)ccc2O[C@H]1CN(C)Cc1ccc(C(F)(F)F)cc1 the cytotoxicity call was “active”.
C[C@@H]1CCCCO[C@H](CN(C)Cc2ccc(C(=O)O)cc2)[C@H](C)CN([C@@H](C)CO)C(=O)c2cc(NC(=O)NC3CCCCC3)ccc2O1 was tested, and the cytotoxicity call was “inactive”.
Cc1ccc(S(=O)(=O)N(C)C[C@@H]2OCCCC[C@@H](C)Oc3ccc(NS(=O)(=O)c4ccc(Cl)cc4)cc3C(=O)N([C@@H](C)CO)C[C@@H]2C)cc1 was tested, and the cytotoxicity call was “inactive”.
In the case of C[C@@H]1CN([C@@H](C)CO)C(=O)c2cccc(NS(=O)(=O)c3ccc(Cl)cc3)c2O[C@H]1CN(C)Cc1ccc(C(=O)Nc2ccccc2N)cc1, the cytotoxicity call is reported as “inactive”.
With CC(C)c1ccccc1Cc1cc(C(=O)Nc2ccc(S(=O)(=O)c3ccccc3C(C)(C)C)cc2)c(O)c(O)c1O the cytotoxicity call was “active”.
For COc1ccc(CN(C)C[C@@H]2Oc3ccc(NS(=O)(=O)c4cn(C)cn4)cc3C(=O)N([C@H](C)CO)C[C@@H]2C)cc1, the cytotoxicity call was “inactive”.
In the case of C[C@@H]1CCCCO[C@H](CN(C)CC2CC2)[C@H](C)CN([C@@H](C)CO)C(=O)c2cc(NS(=O)(=O)c3cn(C)cn3)ccc2O1, the cytotoxicity call is reported as “inactive”.
With C[C@@H]1CN([C@@H](C)CO)C(=O)c2cc(C#Cc3ccccc3)cnc2O[C@@H]1CN(C)C(=O)CCN1CCCCC1 the cytotoxicity call was “inactive”.
C[C@@H]1CN([C@@H](C)CO)C(=O)Cc2cc(NC(=O)Cc3cn(C)c4ccccc34)ccc2O[C@@H]1CN(C)S(C)(=O)=O was tested, and the cytotoxicity call was “inactive”.
In the case of COc1ccc(cc1)S(=O)(=O)N1CC[C@]2(CC1)CN([C@@H](CO)c1c2c2ccc(cc2n1C)OC)C(=O)CN(C)C, the cytotoxicity call is reported as “inactive”.
For C[C@@H]1CN([C@H](C)CO)C(=O)c2cc(NS(=O)(=O)c3cccs3)ccc2O[C@@H](C)CCCCO[C@@H]1CN(C)C(=O)CCC(F)(F)F, the cytotoxicity call was “inactive”.
In the case of C[C@H](CO)N1C[C@H](C)[C@H](CN(C)Cc2ccc(-c3ccccc3)cc2)Oc2ccc(NC(=O)C3CCCCC3)cc2CC1=O, the cytotoxicity call is reported as “inactive”.
In the case of CC(C)NC(=O)Nc1ccc2c(c1)CC(=O)N([C@H](C)CO)C[C@@H](C)[C@@H](CN(C)Cc1ccc(-c3ccccc3)cc1)O2, the cytotoxicity call is reported as “active”.
In the case of C=CCOC(=O)[C@H]1[C@@H]2C(=O)O[C@@H](c3ccccc3)[C@@H](c3ccccc3)N2[C@@H](c2ccc(OCCOC(=O)[C@@H]3C[C@@H]4C(=O)NCC(=O)N4[C@@H]3c3cccc(OCCO)c3)cc2)[C@]12C(=O)Nc1ccc(I)cc12, the cytotoxicity call is reported as “inactive”.
For C[C@@H]1CN([C@@H](C)CO)C(=O)c2cc(NC(=O)Nc3ccc(C(F)(F)F)cc3)ccc2O[C@@H](C)CCCCO[C@H]1CN(C)C(=O)c1ccccc1, the cytotoxicity call was “inactive”.
CN(C)CC(=O)N[C@@H]1C=C[C@@H](CC(=O)NCCN2CCCCC2)O[C@H]1CO was tested, and the cytotoxicity call was “inactive”.
With CC[C@H](C)[C@H](N)C1=N[C@H](C(=O)N[C@@H](CC(C)C)C(=O)N[C@H](CCC(=O)O)C(=O)N[C@H](C(=O)N[C@H]2CCCCNC(=O)[C@H](CC(N)=O)NC(=O)[C@@H](CC(=O)O)NC(=O)[C@H](Cc3cnc[nH]3)NC(=O)[C@@H](Cc3ccccc3)NC(=O)[C@H]([C@@H](C)CC)NC(=O)[C@@H](CCCN)NC2=O)[C@@H](C)CC)CS1 the cytotoxicity call was “inactive”.
C[C@@H]1CCCCO[C@H](CN(C)Cc2ccccc2)[C@@H](C)CN([C@H](C)CO)C(=O)c2cc(NC(=O)Nc3ccc(C(F)(F)F)cc3)ccc2O1 was tested, and the cytotoxicity call was “active”.
C=CC(=O)Nc1cccc(C)c1Nc1ncc2cc(-c3c(Cl)c(OC)cc(OC)c3Cl)ccc2n1 was tested, and the cytotoxicity call was “active”.
COc1ccc(CN(C)C[C@@H]2OCCCC[C@H](C)Oc3ccc(NC(=O)CCC(F)(F)F)cc3C(=O)N([C@H](C)CO)C[C@@H]2C)cc1 was tested, and the cytotoxicity call was “inactive”.
Cc1noc(C)c1NC(=O)N[C@@H]1C=C[C@H](CC(=O)N2CCN(C)CC2)O[C@H]1CO was tested, and the cytotoxicity call was “inactive”.
For Cc1noc(C)c1S(=O)(=O)Nc1ccc2c(c1)CC(=O)N([C@H](C)CO)C[C@@H](C)[C@H](CN(C)S(C)(=O)=O)O2, the cytotoxicity call was “inactive”.
In the case of COc1ccc2c3c([nH]c2c1)[C@@H](CO)N(CC1CCCCC1)C[C@]13CN(C1)C(=O)Nc1cccc(c1)F, the cytotoxicity call is reported as “inactive”.
In the case of C[C@H](CO)N1C[C@H](C)[C@@H](CN(C)S(=O)(=O)c2ccc(F)cc2)Oc2ccc(NC(=O)Nc3ccc(C(F)(F)F)cc3)cc2C1=O, the cytotoxicity call is reported as “inactive”.
For Cc1noc(C)c1S(=O)(=O)N(C)C[C@@H]1OCCCC[C@@H](C)Oc2ccc(NS(C)(=O)=O)cc2C(=O)N([C@H](C)CO)C[C@H]1C, the cytotoxicity call was “inactive”.
With COc1ccc(C(N)=O)cc1 the cytotoxicity call was “inactive”.
C[C@H](CO)N1C[C@H](C)[C@@H](CN(C)Cc2ccc(Cl)c(Cl)c2)Oc2c(NC(=O)Nc3ccc(C(F)(F)F)cc3)cccc2C1=O was tested, and the cytotoxicity call was “active”.
For Cc1ccc(S(=O)(=O)N[C@@H](Cc2ccccc2)C(=O)NCCCn2cc(CCC(=O)NO)nn2)cc1, the cytotoxicity call was “inactive”.
With COc1ccc(S(=O)(=O)Nc2ccc3c(c2)CC(=O)N([C@@H](C)CO)C[C@H](C)[C@H](CN(C)S(=O)(=O)c2cccs2)O3)cc1 the cytotoxicity call was “inactive”.
In the case of c1ccc2nc(-c3cn[nH]c3)ccc2c1, the cytotoxicity call is reported as “inactive”.
With COc1ccccc1[C@@H](NC(=O)C1CCN(CCOc2ccc(Cl)cc2Cl)CC1)c1ccccn1 the cytotoxicity call was “inactive”.
With O=C(C[C@@H]1C=C[C@@H](NC(=O)c2ccncc2)[C@@H](CO)O1)NCc1ccncn1 the cytotoxicity call was “inactive”.
C[C@@H]1CN([C@@H](C)CO)C(=O)Cc2cc(NC(=O)Nc3ccccc3)ccc2O[C@H]1CN(C)C(=O)Nc1ccc(C(F)(F)F)cc1 was tested, and the cytotoxicity call was “inactive”.
